Here are results for five compounds from PubChem BioAssay.

Active and inactive are the calls of the source.

The target of test [1] is Albumin (Bos taurus) (UniProt P02769). The test can be described thus: compounds binding labelled BSA control protein – biochemical, small-molecule microarray, Alexa647 label, 635/667 nm fluorescence, artefact control for SMM control protein annotation, profiling panel (AID 1118).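 Note: score merges 667 nm emission intensity and signal-to-noise per printed compound spot.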 The conditions noted are these: BSA-A647 binding, fluorescence 635 nm, higher = more signal.
Sequence of Albumin (Bos taurus) (P02769 whole entry, looked up): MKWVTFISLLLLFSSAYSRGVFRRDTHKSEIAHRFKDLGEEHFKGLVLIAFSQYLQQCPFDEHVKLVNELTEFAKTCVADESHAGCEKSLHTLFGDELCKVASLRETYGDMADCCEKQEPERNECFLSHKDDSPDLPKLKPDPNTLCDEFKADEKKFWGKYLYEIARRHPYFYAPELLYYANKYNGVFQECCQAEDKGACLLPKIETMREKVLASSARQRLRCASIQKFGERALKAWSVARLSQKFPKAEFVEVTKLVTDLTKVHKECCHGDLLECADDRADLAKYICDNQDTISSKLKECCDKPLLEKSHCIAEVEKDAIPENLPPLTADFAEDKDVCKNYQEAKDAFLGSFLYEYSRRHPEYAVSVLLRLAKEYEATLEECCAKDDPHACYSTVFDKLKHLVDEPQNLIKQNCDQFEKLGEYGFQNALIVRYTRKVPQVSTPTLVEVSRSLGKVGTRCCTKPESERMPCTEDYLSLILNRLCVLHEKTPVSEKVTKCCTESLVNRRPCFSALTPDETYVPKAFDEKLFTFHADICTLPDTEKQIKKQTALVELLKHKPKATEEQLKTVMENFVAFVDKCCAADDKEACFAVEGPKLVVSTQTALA
A short description of test [2]: probe aXIP binding to arrayed compounds – biochemical, NeuroSMM set, 635/667 nm fluorescence, primary screen (AID 1119).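 Note: probe is the protein aXip251-270 applied at 1 µg/mL to compound-printed slides; binding of probe to printed compounds measured as 667 nm fluorescence plus signal to noise.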 The conditions noted are these: small-molecule microarray, higher = more signal, called active from +8 up or from −8 down.
Test [3] is described as follows: probe aNOTCH3 binding on compound microarray – biochemical, small-molecule microarray, 635/667 nm fluorescence, primary screen (AID 1120).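 Note: probe is a biotin-tagged antibody raised against NOTCH3 rather than NOTCH3 protein; score merges spot fluorescence near 667 nm with spot signal to noise.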 The conditions noted are these: higher = more signal.
The nature of test [4]: probe aNOTCH2 binding on compound microarray – biochemical, small-molecule microarray, 635/667 nm fluorescence, primary screen (AID 1121).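 Note: score merges feature fluorescence read at 667 nm with its signal to noise.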 The conditions noted are these: higher = more signal.
Test [5] concerns the target Carbonic anhydrase 2 (Homo sapiens) (UniProt P00918). The experiment in a line: compounds binding carbonic anhydrase 2 – biochemical, small-molecule microarray, Alexa647-labelled CAII, profiling panel (AID 1122). Conditions: CAII-A647 binding fluorescence, higher = more signal.
The nature of test [6]: COS7 lysate on small-molecule microarray, probe aHis, 635 nm (AID 1123).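 Note: z-score combines 667nm fluorescence intensity with signal-to-noise per printed compound spot.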 The conditions noted are these: COS7 cell lysate, fluorescence, higher = more signal.
A short description of test [7]: probe aLAP1 signal on lysate-treated microarray – cell lysate, small-molecule microarray, COS7 lysate, primary screen (AID 1124).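 Note: lysate comes from COS7 cells expressing LAP1 and is applied at 0.3 µg/mL; score merges spot fluorescence near 667 nm with signal-to-noise over triplicate slides.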 The conditions noted are these: probe aLAP1, fluorescence, higher = more signal.
For test [8], the system named is Sam68 (KHDRBS1). The experiment in a line: compounds binding KHDRBS1 protein – biochemical, small-molecule microarray, 635 nm fluorescence, primary screen (AID 1125).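 Note: score merges 667 nm channel intensity with signal to noise over triplicate slides.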 Conditions: higher = more signal.
Test [9] relates to Chordin-like protein 2 (CHRDL2). The test can be described thus: compounds binding chordin-like 2 – biochemical, small-molecule microarray, 635 nm fluorescence, primary screen (AID 1126).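 Note: printed compound slides probed with Chrdl2 protein at 4 µg/mL for 1 h at 4 C; score merges 667 nm emission intensity with signal to noise over three replicate slides.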 Conditions: fluorescence 635 nm, higher = more signal.
Test [10] concerns the target Concanavalin-A (Canavalia ensiformis) (UniProt P02866). The experiment in a line: compounds binding concanavalin A lectin – biochemical, small-molecule microarray, Alexa647 label, 635 nm, artefact control for SMM control protein annotation, primary screen (AID 1127).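 Note: z combines 667 nm emission intensity with signal-to-noise across three replicate slides.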 Conditions: ConA-A647 binding fluorescence, higher = more signal.
A short description of test [11]: compounds binding Alexa647 anti-His antibody – biochemical, small-molecule microarray, 635 nm fluorescence, artefact control for SMM control protein annotation, primary screen (AID 1128).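 Note: score merges feature fluorescence with signal-to-noise for each printed compound spot.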 The conditions noted are these: higher = more signal.
Test [12] deals with Human papillomavirus type 1a E7 protein (residues 1-88). The experiment in a line: HPV1a E7 small-molecule binders, primary screen, biochemical, small-molecule microarray, residues 1-88, 635 nm (AID 1129). Conditions: small-molecule microarray binding, fluorescence 635 nm; higher = more signal.
Test [13] deals with Focal adhesion kinase 1 (Homo sapiens) (UniProt Q05397). The test can be described thus: PTK2 protein binding on printed compound slides – biochemical, small-molecule microarray, 635/667 nm fluorescence, BSA, DTT, primary screen (AID 1130).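 Note: composite of spot emission at 667 nm and signal to noise over triplicate slides.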 Conditions: 635 nm fluorescence, higher = more signal.
Sequence of Focal adhesion kinase 1 (Homo sapiens) (Q05397 whole entry, looked up): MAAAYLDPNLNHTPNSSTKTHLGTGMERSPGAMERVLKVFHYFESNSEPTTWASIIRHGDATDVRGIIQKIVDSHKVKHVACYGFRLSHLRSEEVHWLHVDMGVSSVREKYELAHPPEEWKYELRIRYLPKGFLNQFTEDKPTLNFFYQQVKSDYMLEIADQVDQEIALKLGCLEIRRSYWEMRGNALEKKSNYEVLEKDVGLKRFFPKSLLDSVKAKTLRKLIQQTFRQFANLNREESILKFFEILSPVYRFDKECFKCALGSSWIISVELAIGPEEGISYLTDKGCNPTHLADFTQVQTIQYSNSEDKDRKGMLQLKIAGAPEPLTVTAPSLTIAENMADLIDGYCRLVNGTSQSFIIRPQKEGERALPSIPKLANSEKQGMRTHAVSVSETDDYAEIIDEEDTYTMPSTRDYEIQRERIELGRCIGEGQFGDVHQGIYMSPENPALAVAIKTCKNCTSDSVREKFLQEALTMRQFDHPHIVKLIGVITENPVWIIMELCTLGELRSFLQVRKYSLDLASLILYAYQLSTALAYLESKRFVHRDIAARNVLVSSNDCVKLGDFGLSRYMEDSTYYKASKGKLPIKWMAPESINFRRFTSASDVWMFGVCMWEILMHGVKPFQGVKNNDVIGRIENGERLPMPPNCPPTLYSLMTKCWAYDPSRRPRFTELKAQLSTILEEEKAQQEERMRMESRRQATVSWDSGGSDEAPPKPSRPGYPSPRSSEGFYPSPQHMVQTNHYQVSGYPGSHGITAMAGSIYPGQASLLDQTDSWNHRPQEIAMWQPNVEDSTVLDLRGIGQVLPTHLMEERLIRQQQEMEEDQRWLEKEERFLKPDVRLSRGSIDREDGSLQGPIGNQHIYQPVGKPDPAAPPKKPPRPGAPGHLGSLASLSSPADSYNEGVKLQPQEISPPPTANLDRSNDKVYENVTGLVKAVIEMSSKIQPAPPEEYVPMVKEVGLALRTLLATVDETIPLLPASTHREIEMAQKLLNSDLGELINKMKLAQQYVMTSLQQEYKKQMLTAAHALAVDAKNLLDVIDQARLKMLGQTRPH
The test system of test [14] is Fibrinogen (Alexa647-labelled). The experiment in a line: Alexa647-fibrinogen binding to printed small molecules – biochemical, small-molecule microarray, 635/667 nm fluorescence, artefact control for SMM control-protein annotation, profiling panel (AID 1131).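 Note: z-score merges 667 nm fluorescence with per-spot signal-to-noise over triplicate slides.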 The conditions noted are these: fibrinogen-A647 binding fluorescence, higher = more signal.
In test [15] the target is Follistatin (Homo sapiens) (UniProt P19883). The experiment in a line: FST protein binding to printed compounds – biochemical, small-molecule microarray, 635/667 nm fluorescence, primary screen (AID 1132). Conditions: 635 nm fluorescence, higher = more signal.
Sequence of Follistatin (Homo sapiens) (P19883 whole entry, looked up): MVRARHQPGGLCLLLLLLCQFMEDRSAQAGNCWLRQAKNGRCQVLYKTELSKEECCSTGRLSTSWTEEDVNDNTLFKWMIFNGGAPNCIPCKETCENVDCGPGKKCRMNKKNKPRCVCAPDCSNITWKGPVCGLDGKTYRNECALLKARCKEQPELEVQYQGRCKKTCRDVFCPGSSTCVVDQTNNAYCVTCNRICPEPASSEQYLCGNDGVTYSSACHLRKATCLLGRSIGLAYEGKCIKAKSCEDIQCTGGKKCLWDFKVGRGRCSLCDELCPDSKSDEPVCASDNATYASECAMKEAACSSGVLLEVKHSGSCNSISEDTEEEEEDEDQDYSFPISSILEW
Test [16] has as its target Fibroblast growth factor 2 (Homo sapiens) (UniProt P09038). The test can be described thus: basic fibroblast growth factor binding to printed compounds – biochemical, small-molecule microarray, 635/667 nm fluorescence, primary screen (AID 1133). The conditions noted are these: FGF2, fluorescence 635/667, higher = more signal.
Test [17] can be described thus: JC-1 mitochondrial potential readout, lung cancer cells – cell-based, A549, JC-1 fluorescence, basal, 24 h, 100 nL, profiling panel (AID 1138).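 Note: A549 lung adenocarcinoma cells under basal conditions with no added stimulus; test concentration not given here.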 Conditions: higher = more signal.
The subject of test [18] is Lefty1. The experiment in a line: Lefty1 protein binding to printed compounds – biochemical, small-molecule microarray, 635/667 nm fluorescence, primary screen (AID 1139). The conditions noted are these: fluorescence 635/667, higher = more signal.
For test [19], the system named is wheat germ agglutinin (Triticum aestivum), Alexa647-labelled. The experiment in a line: Alexa647-WGA lectin binding to printed small molecules – biochemical, small-molecule microarray, 635/667 nm fluorescence, artefact control for SMM control-protein annotation, profiling panel (AID 1140).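 Note: score merges 667 nm feature emission with signal to noise over triplicate slides.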 The conditions noted are these: WGA-A647 binding, 635 nm fluorescence, higher = more signal.

The target of test [20] is Luciferin 4-monooxygenase (Photinus pyralis) (UniProt P08659). The test can be described thus: inhibition of purified Photinus pyralis luciferase – biochemical, luminescence, purified enzyme, 2006 set, primary screen (AID 1141).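 Note: cell-free assay with purified firefly luciferase at 100 ng per well in PBS; test concentration not given here.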 Conditions: purified firefly luciferase, SteadyGlo luminescence, 30 min; higher = more signal, called active from +8 up or from −8 down.
Sequence of Luciferin 4-monooxygenase (Photinus pyralis) (P08659 whole entry, looked up): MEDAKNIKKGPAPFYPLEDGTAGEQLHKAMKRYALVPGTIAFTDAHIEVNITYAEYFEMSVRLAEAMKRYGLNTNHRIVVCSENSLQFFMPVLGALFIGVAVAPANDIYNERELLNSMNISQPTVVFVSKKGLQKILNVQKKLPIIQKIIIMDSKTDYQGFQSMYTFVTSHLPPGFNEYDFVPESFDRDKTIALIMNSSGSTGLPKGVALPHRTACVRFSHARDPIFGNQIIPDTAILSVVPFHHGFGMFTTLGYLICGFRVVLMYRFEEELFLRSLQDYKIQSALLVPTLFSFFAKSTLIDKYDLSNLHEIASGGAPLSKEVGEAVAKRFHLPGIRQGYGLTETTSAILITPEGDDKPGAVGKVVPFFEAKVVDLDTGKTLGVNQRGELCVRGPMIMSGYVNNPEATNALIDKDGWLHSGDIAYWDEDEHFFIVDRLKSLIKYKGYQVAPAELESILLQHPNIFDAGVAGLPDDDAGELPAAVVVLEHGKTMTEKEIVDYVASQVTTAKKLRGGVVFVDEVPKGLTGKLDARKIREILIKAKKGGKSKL

Sequence of Fibroblast growth factor 2 (Homo sapiens) (P09038 whole entry, looked up): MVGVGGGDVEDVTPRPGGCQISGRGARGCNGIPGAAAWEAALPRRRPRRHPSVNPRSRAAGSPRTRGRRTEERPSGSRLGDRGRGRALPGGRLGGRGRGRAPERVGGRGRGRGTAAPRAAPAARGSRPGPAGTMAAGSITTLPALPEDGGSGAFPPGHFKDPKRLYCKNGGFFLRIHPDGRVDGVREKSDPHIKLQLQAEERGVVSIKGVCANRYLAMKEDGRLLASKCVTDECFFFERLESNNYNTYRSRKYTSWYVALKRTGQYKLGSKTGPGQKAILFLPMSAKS
Sequence of Concanavalin-A (Canavalia ensiformis) (P02866 whole entry, looked up): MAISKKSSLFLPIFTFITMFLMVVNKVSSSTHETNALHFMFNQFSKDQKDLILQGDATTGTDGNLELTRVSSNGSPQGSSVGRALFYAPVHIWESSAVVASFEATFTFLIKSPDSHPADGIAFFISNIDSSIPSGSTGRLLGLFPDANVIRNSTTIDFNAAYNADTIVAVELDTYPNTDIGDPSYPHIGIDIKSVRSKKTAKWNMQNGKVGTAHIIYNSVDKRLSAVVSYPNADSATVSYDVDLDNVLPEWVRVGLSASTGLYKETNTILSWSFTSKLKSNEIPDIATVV

As for `COC(=O)[C@@]1(Cc2ccc(OC)cc2)[C@H]2c3cc(C(=O)N(C)C)n(Cc4ccc(S(C)(=O)=O)cc4)c3C[C@H]2CN1C(=O)c1ccccc1`, the composite z-score in test [1] is 0.49; in test [3], 0.697; in test [4], -0.168; in test [5], 0.725; in test [6], 2.72; in [7], 0.969. Moreover, the composite z-score is 0.549 in test [8]; -0.948 in [9]; -1.06 in test [10]; 1.84 in test [11]; 1.26 in test [12]; 1.07 in test [13]. Besides, the composite z-score in [14] is 0.849; in test [15], 1.11; in test [16] it was -0.56; in test [18], 0.0038; in [19] it was 1.23. In addition, the composite Z-score in test [2] was -0.357 (inactive). The z-score in test [17] was 0.956; in test [20], 1.75 (inactive).

With `C=CCC(OC(C)=O)[C@@H]1[C@@H](N(Cc2ccc(-c3ccccc3)cc2)C(=O)c2ccc(-c3ccccc3)cc2)c2cc(OCCCO)ccc2N1C(=O)Cc1ccc2ccccc2c1` (stereo not given in full), the composite z-score is 0.108 in [1]; -0.0057 in [3]; -0.213 in test [4]; 0.002 in test [5]; 0.522 in test [6]; -0.0155 in test [7]. Also, the composite z-score was 0.621 in test [8]; 0.156 in [9]; -0.288 in test [10]; 1.13 in test [11]; -0.0959 in test [12]; -0.0802 in test [13]. For the same compound, the composite z-score in test [14] is 0.51; in test [15] it was 0.456; in test [16], -0.275; in [18], 0.211; in [19], 0.0685. In test [2], the composite Z-score was -0.316 (inactive). Besides, the z-score in [17] was 0.857; in [20] it was -0.785 (inactive).

As for `NC(=O)N1C(=O)C2C(C1=O)C1C=C(c3ccc(CO)cc3)C2C(c2cccs2)N1Cc1cccc(OC(F)(F)F)c1` (stereo not given), the composite z-score was -0.137 in test [1]; 0.111 in test [3]; -0.0449 in test [4]; 0.72 in [5]; 0.669 in test [6]; 0.798 in test [7]. The composite z-score in [8] is -0.882; in test [9] it was 0.38; in test [10] it was -0.0204; in [11], 1.16; in test [12], 0.0253; in [13], 0.556. For the same compound, the composite z-score in test [14] is -0.0767; in [15] it was 0.704; in test [16], -0.365; in test [18], 0.444; in test [19] it was 0.949. In test [2], the composite Z-score is 0.29 (inactive). In addition, the z-score in [17] was 1.22; in test [20], -2.17 (inactive).

For the compound `CCCc1cc2c(n1Cc1cc(F)cc(F)c1)C(C)C1CN(C(=O)c3ccccc3)C(C)(C(=O)OC)C21` (stereo not given), the composite z-score in test [1] worked out at 1; in test [3], 0.272; in test [4], 0.341; in test [5], 0.633; in test [6], 3.26; in test [7], 1.07. The composite z-score in [8] was 1.22; in [9] it was -0.255; in test [10] it was 1.11; in test [11], 2.15; in test [12], 1.24; in test [13] it was 2.09. Further, the composite z-score was 0.982 in [14]; 0.542 in [15]; -0.48 in [16]; -0.311 in test [18]; 1.01 in test [19]. The composite Z-score in [2] is 0.723 (inactive). Moreover, the z-score is 1.24 in test [17] and -1.15 (inactive) in test [20].

Take `COC(=O)[C@@]1(Cc2ccc(OC)cc2)[C@H]2c3cc(C(=O)N(C)C)n(C)c3C[C@H]2CN1C(=O)c1ccccc1`: the composite z-score in test [1] stood at 1.03; in test [3] it was 0.839; in [4], 0.284; in test [5], 0.76; in [6], 3.16; in test [7], 0.0675. The composite z-score in [8] is 1.31; in [9], -0.1; in test [10] it was 1.15; in test [11] it was 0.392; in test [12], 1.27; in [13], 0.698. Further, the composite z-score in test [14] came out at 0.97; in test [15], 1.22; in [16], 0.0022; in test [18], 0.146; in test [19], 1.11. Moreover, the composite Z-score in [2] was 0.0517 (inactive). Also, the z-score in test [17] was 1.05; in [20], 1.82 (inactive).
